# mIDH1 inhibitor: qHTS for Inhibitors of mutant isocitrate dehydrogenase 1 (IDH1): qHTS. Isocitrate dehydrogenase [NADP] cytoplasmic (Homo sapiens), O75874. IDH1-R132H enzyme, NADPH consumption, diaphorase/resazurin fluorescence. Potency, µM (doses to about 76.6 µM), inactives show at the highest dose activity change, negative = inhibition, usual class: inhibitors. hit rate 0.093% among 390,000. AID 602179, 2012; also: % is scaled to controls: 0 for no effect and ±100 for the full control effect; nearly all actives have a fitted effect of over 65% in size
#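 IDH1-R132H (0.5 ug/mL dispensed) in pH 7.5 Tris buffer was preincubated 30 min with compound, then given a substrate mix of 0.016 mM NADPH and 2 mM alpha-KG for 80 min at room temperature; remaining NADPH was read by diaphorase/resazurin fluorescence.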
# Nrf2 block: Nrf2 qHTS screen for inhibitors. A549 ARE-Fluc reporter, luciferase luminescence, 18-24 h. Potency, µM (series often up to 46 µM), without a hit: at the top dose activity change, negative = inhibition, usual class: inhibitors. hit rate 2.1% among 360,000. AID 504444, 2011; also: % is scaled to controls: 0 for no effect and ±100 for the full control effect; nearly all actives have a fitted effect of over 60% in size
#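 A549 ARE_Fluc cells (5000/well, 5% FBS OPTI-MEM) pre-incubated 2 h, then treated with compounds 18-24 h at 37C/5% CO2 in concentration-response. CellTiter-Fluor viability read first; BugLite luciferase luminescence after 15 min at room temperature gives Nrf2 activity.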
# Mito fusion act: qHTS Assay for Small Molecule Inhibitors of Mitochondrial Division or Activators of Mitochondrial Fusion. S. cerevisiae fusion-defective mutant growth rescue, CellTiterGlo 48 h. Potency, µM (highest dose often 46.1 µM), for inactives: at the top dose growth rescue (activation), usual class: activators. hit rate 0.23% among 320,000; also: % of control where 0% means no effect; nearly all actives have a fitted effect of over 45% in size
#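 Yeast fusion mutant, YPEG (non-fermentable carbon), compound, 48 h at 37C non-permissive; CellTiterGlo added, 10 min RT, luminescence read. Rescued growth = division inhibition.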
# rTrxR1 inhibitor: qHTS Assay for Inhibitors of Mammalian Selenoprotein Thioredoxin Reductase 1 (TrxR1): qHTS; Potency, µM (series often up to 114 µM), for the others: top-dose activity change, negative = inhibition, hits mostly inhibitors; AID 588453, 2011; recombinant rTrxR1, NADPH fluorescence consumption, selenite substrate; hit rate 1% among 390,000; also: % is scaled to controls: 0 for no effect and ±100 for the full control effect; nearly all actives have a fitted effect of over 65% in size
# Target sequence (O89049 whole entry, looked up): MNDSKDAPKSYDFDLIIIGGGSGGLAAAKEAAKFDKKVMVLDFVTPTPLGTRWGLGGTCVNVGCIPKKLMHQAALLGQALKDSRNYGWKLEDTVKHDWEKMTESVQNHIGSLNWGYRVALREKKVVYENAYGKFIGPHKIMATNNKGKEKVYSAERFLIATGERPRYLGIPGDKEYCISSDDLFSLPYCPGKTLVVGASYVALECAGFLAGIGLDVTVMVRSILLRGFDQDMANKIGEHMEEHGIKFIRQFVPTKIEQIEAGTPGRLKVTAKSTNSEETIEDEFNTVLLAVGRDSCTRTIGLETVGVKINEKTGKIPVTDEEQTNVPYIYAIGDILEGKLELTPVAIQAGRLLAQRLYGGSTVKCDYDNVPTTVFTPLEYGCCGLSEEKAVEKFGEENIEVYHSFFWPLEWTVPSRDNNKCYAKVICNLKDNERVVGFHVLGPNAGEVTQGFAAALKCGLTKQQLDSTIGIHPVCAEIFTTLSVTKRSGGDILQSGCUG
#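 Rat TrxR1 (90 nM in the dispensed reagent) was pre-reduced with 400 uM NADPH for 5 min at room temperature, then incubated with compound for 15 min. After 400 uM selenite was added, NADPH fluorescence (Ex 340/Em 450 nm) was followed for 8 min.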
# A549 viability: Nrf2 qHTS screen for inhibitors: counterscreen for cytotoxicity | A549 ARE-Fluc cells, CellTiter-Fluor viability, 18-24 h | Potency, µM (doses to about 46 µM), for inactives: at the highest dose activity change, negative = cytotoxicity, actives largely listed as inhibitors | hit rate 0.16% among 390,000 | AID 504648, 2011; also: % is scaled to controls: 0 for no effect and ±100 for the full control effect
#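 Cytotoxicity counterscreen: CellTiter-Fluor fluorescence was measured in A549 ARE_Fluc cells after 18-24 h of compound exposure in a concentration series. The subsequent BugLite luminescent read reports ARE-luciferase activity.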
# TrxR1 substrate: qHTS Assay for Substrates of Mammalian Selenoprotein Thioredoxin Reductase 1 (TrxR1): qHTS; purified TrxR1 substrate turnover, NADPH consumption readout; Potency, µM (highest dose often 114 µM), without a hit: at the highest dose activity change, negative = substrate turnover; hit rate 0.01% among 390,000; AID 588456, 2011; also: % is scaled to controls: 0 for no effect and ±100 for the full control effect; nearly all actives have a fitted effect of over 50% in size
#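 Rat TrxR1, dispensed at 90 nM, was prereduced with 400 uM NADPH (final) for 5 min at ~22 deg C, then incubated with compound 15 min before 400 uM selenite. A first-read NADPH fluorescence drop versus no-compound background flagged substrates.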
# * marks the source's active call; other numbers are inactive results; ? = inconclusive; . = not tested or not shown; [ ] = another dose, or the depositor's remark. Rows were chosen to be rich in hits. Some 3.1% of all compounds tested hit in one or more screens of this group. Calls follow the shape of the dose curve; as a rule, active = well fitted curve in the direction sought with a large enough effect; inconclusive = small, poorly fitted or top-dose-only effect, or another doubt; inactive = no such curve, though single readings can be large; an effect the other way counts as inactive or inconclusive. Potency is read from the fitted curve at half-maximal effect.
SMILES,mIDH1 inhibitor,Nrf2 block,Mito fusion act,rTrxR1 inhibitor,A549 viability,TrxR1 substrate
Cc1ccc(OCCOC(=O)c2cc(S(=O)(=O)N3CCCCC3)ccc2N2CCOCC2)cc1,5.2%,11.6µM*,10.0%,9.8%,-10.2%,1.9%
Cc1ccccc1CC1(CO)CCCN(C(=O)CCC(F)(F)F)C1 (stereo unspecified),6.9%,5.1%,-0.3%,11.4%[57.1 µM],-11.0%,-9.1%
O=C(Nc1ccccc1F)c1ccc(Cn2cc(Cl)cn2)cc1,6.6%,?,16.1%,22.8%,-0.7%,-3.3%
Cc1ccc(Nc2nc(C#N)nc(NC3CCCC3)n2)cc1,.,18.0%,.,.,-0.7%,.
COC(=O)[C@]1(C)CCC[C@@]2(C)C3CC[C@@]4(C)C[C@]3(CCC21)CC(=O)N4Cc1ccc(OC)cc1 (stereo partly specified),9.7%,14.6µM*,9.2%,?,-7.2%,1.8%
CCCCN(CCCC)CCNC(=O)c1cc(-c2cccnc2)nc2ccc(S(=O)(=O)N3CCC(C)CC3)cc12,-5.9%,.,.,15.0%[57.1 µM],8.3%,-2.3%[57.1 µM]
COc1cc(N(C)C)c(OC)cc1/C=C/c1ccnc2ccccc12,.,.,.,22.0%[0.0914 µM],.,-0.4%
Fc1ccccc1CN1CCN(c2ncccn2)CC1,22.8%,5.0%,3.1%,8.4%[57.1 µM],1.1%,4.4%[57.1 µM]
CCCCn1nc(C(=O)Oc2ccc3c(C)cc(=O)oc3c2)c2ccccc2c1=O,9.4%,0.2%,0.4%,79.4µM*,0.1%,568.6%
CCc1ccc(NC(=O)Cn2c(=O)n(Cc3ccco3)c(=O)c3cccnc32)cc1,1.0%,15.6%,.,-1.1%,2.1%,-3.7%
CCCS(=O)(=O)NCCc1sc2nc(-c3ccc(F)cc3)nn2c1C,9.9%,.,.,14.3%[57.1 µM],-13.5%,2.2%[57.1 µM]
CCOC(=O)c1ccccc1NC(=O)c1c2c(nc3ccccc13)C(=O)N(C1CCCCC1)C2,-7.0%,15.2%,.,4.7%[57.1 µM],6.7%,2.2%[57.1 µM]
C=CCn1cccc(C(=O)Nc2ccc(OCC)cc2)c1=O,-1.1%,11.6µM*,-2.2%,7.9%[57.1 µM],-0.5%,1.1%[57.1 µM]
O=C(CC(=O)c1ccccc1)Nc1ccccc1C(F)(F)F,1.4%,16.4µM*,13.3%,19.8%,-0.5%,3.9%
CCc1ccc(CNC(=O)CCCN2C(=O)c3cccnc3Oc3ccc(Cl)cc32)cc1,-17.7%,-9.1%,.,4.2%,-2.8%,-6.9%
COc1ccccc1CNS(=O)(=O)c1cnc(N)nc1,2.0%,.,.,10.4%[57.1 µM],-1.7%,-0.6%[57.1 µM]
COc1ccc2cc3cc(C(=O)NCCC(C)C)oc3nc2c1,4.9%,-18.9%,3.0%,22.5%[57.1 µM],-6.6%,59.8%[57.1 µM]
O=C(NC1CC(=O)N(c2ccccc2)C1)c1ccc(S(=O)(=O)N2CCCCC2)cc1 (stereo unspecified),2.0%,.,.,7.1%[57.1 µM],2.2%,-2.8%[57.1 µM]
O=C(CN1CCOCC1)Nc1ccccc1Sc1ccc(Cl)cc1,-0.2%,29.1µM*,25.2%,-10.4%,-2.1%,-9.6%
COc1ccc(-n2nnnc2SCC(=O)Nc2ccccc2N2CCOCC2)cc1OC,3.7%,-1.9%,-7.5%,11.6%,2.8%,1.7%
O=S(=O)(c1ccc2c(c1)OCO2)N1CCN(S(=O)(=O)c2c(F)cccc2F)CC1,.,0.9%,.,.,-5.1%,.
Cc1ccccc1C(=O)Nc1nnc(S(=O)(=O)N(C)Cc2ccco2)s1,12.5%,3.3%,10.7%,44.7µM*,0.7%,3.6%
CCc1nnc(NC(=O)CCC(=O)N2CCN(Cc3ccccc3)CC2)s1,0.0%,-18.7%,-1.6%,4.1%,-4.4%,8.7%
COc1ccc(-c2nc(NC(=O)c3cc(C(C)(C)C)nn3C)sc2C)cc1,-6.3%,18.4µM*,15.0%,34.7%,?,12.8%
COC(=O)C1=C(NC(=O)COc2ccc3ccccc3c2)CCS1,2.3%,-4.1%,0.6%,79.4µM*,15.5%,29.7%
SMILES,mIDH1 inhibitor,Nrf2 block,Mito fusion act,rTrxR1 inhibitor,A549 viability,TrxR1 substrate
Cc1onc(C(=O)Nc2sc3c(c2C#N)CCCC3)c1[N+](=O)[O-],-0.4%,?,6.4%,15.8µM*,?,-3.3%
Cc1cc(C)n(-c2ccc(C(=O)N3CCN(S(=O)(=O)c4ccc(C(C)C)cc4)CC3)cc2)n1,-6.5%,23.1µM*,-0.7%,23.9%,-16.6%,-2.0%
Cc1oc(-c2cc(F)ccc2F)nc1CN1CCN(c2ncnc3ccccc23)CC1,-3.2%,25.9µM*,-5.5%,-2.1%[57.1 µM],-8.9%,-4.3%
Cc1ccc(N(C(=O)c2snc(C(N)=O)c2N)C(CC(C)C)C(=O)NC2CCCC2)cc1 (stereo unspecified),-5.2%,-11.1%,-0.7%,20.8%,-7.2%,-1.2%
O=C1CCCC2=C1C(c1ccccc1Cl)N=C(Nc1nc3ccccc3o1)N2 (stereo unspecified),.,-6.5%,.,.,-1.0%,.
COc1ccc(S(=O)(=O)N(C)C[C@H]2Oc3ccc(NC(=O)Nc4ccc(C(F)(F)F)cc4)cc3C(=O)N([C@H](C)CO)C[C@@H]2C)cc1,0.0%,23.1µM*,.,11.8%,?,-3.8%
CCOC(=O)/C=C1\CN(Cc2ccc(OC)cc2)S(=O)(=O)c2ccc(C(F)(F)F)cc21,.,.,.,25.1µM*,.,-6.0%
CN1CCN(C2=C(Cl)C(=O)N(c3cccc(Cl)c3)C2=O)CC1,-2.9%,2.6%,0.1%,?,1.1%,-8.9%
CCOc1cccc(C(=O)NC(=S)Nc2cccnc2)c1,1.8%,?,-7.9%,-58.7%,-1.4%,10.9%[57.1 µM]
NC(=S)NN=C1c2cc(OCCN3CCOCC3)ccc2-c2ccc(OCCN3CCOCC3)cc21,7.5%,16.4µM*,16.1%,-1.3%[57.1 µM],16.4µM*,5.8%[57.1 µM]
C#CCOc1c(Cl)cc(/C=N/NC(N)=S)cc1OCC,-20.2%,?,-0.9%,-17.3%,-0.6%,-7.7%
N#Cc1c(NC(=O)C2CC2)sc2c1CCCCC2,0.3%,16.5%,15.8µM*,-12.9%,3.0%,-5.5%
CC(OC(=O)c1snc(C(=O)NC2CCCCC2)c1N)C(=O)NC(C)(C)C (stereo unspecified),2.7%,11.2µM*,23.8%,5.1%,-20.2%,64.3%
CC(C)(C)c1ccc(Oc2ccc(NC(=O)c3cccs3)cn2)cc1,2.7%,16.4µM*,-2.8%,14.9%[57.1 µM],-16.7%,2.9%[57.1 µM]
C=C1C(=O)O[C@@H]2[C@H]1CC[C@H](C)[C@]1(O)CCC(=O)[C@@]21C,-7.0%,-17.5%,-9.8%,5.8%,-10.0%,4.2%
COc1cccc(C(C(=O)NC2CCCCC2)N(C(=O)c2ccccn2)c2cccnc2)c1 (stereo unspecified),-2.4%,-5.7%,-4.6%,32.0%[57.1 µM],6.5%,8.7%[57.1 µM]
